Bioassay records deposited in PubChem by National Center for Advancing Translational Sciences (NCATS).
The list is not random: actives were taken first. Their share in the collection is about 2.5%.
Cruzain inh Det: blocks cruzain activity in presence of Triton detergent | P25779 | purified cruzain, Z-FR-AMC fluorescence, 0.01% Triton | Potency, µM, inactives show max response, negative = inhibition, hits mostly inhibitors | 200,000 tested, 0.43% active | AID 1478;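 further: plate controls were neutral wells for no effect and buffer without enzyme for full effect; nearly all actives have a fitted effect of over 40% in size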
Target sequence (P25779 123-467 limits assumed): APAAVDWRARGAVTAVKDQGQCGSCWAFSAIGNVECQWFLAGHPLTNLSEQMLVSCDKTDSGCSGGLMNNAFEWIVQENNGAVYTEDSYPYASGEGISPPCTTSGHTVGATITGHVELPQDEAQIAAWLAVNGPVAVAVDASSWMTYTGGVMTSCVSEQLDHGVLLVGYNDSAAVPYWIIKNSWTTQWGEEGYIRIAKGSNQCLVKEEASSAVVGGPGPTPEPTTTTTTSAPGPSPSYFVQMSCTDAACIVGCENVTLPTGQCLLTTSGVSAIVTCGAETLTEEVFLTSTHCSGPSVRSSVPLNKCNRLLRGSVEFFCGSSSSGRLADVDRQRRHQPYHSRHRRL
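Compounds were screened in titration against cruzain (1.5 nM) with 0.01% Triton X-100 to counter colloidal aggregation. Activity was the AMC fluorescence increase over 60 s after adding 2 uM Z-FR-AMC at pH 5.5.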
Cruzain noTriton: blocks cruzain activity in detergent-free assay | P25779 | purified cruzain, Z-FR-AMC fluorescence, no detergent | Potency, µM, without a hit: max response, negative = inhibition, most hits filed as inhibitors | 200,000 tested, 2.3% active;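 further: plate controls were enzyme without inhibitor for no effect and buffer without enzyme for full effect; nearly all actives have a fitted effect of over 40% in size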
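Detergent-free condition (0.00005% Triton X-100) in acetate buffer pH 5.5 with DTT. 1.5 nM enzyme and compound were pre-mixed 15 min, then 2 uM Z-FR-AMC substrate added; reaction progress from fluorescence change between first and third reads (60 s).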
An asterisk follows results filed as active; u = inconclusive. The call rests on the fitted dose curve; in most records, active means well fitted curve in the direction sought with a large enough effect; inconclusive means small, poorly fitted or top-dose-only effect, or another doubt; inactive means no such curve, though single readings can be large; an effect the other way counts as inactive or inconclusive. Potency means the concentration at half of the fitted maximal effect.

SMILES	Cruzain inh Det	Cruzain noTriton
COc1ccc(-n2c(SCC(=O)NCc3ccccc3)nc3n[nH]c(C)c3c2=N)cc1	0%	-16%
CCOC(=O)c1sc(NC(=O)Nc2ccccc2F)nc1C	-3%	-7%
O=C(Nc1ccc(N2CCCC2)cc1)c1ccccc1F	-10%	20µM*
Cc1ccc2c(CN3CCN(S(=O)(=O)/C=C/c4ccccc4)CC3)cc(=O)oc2c1	-2%	25µM*
CCOCCCNC(=O)c1cc2c(=O)n(C)c3ccccc3c2n1C	-2%	-11%
COc1ccc(NC(=O)c2ccccc2NC(=O)CSc2ccccc2)cc1	-1%	-19%
O=C(Nc1ccccc1F)c1ccc(CNS(=O)(=O)c2cccc(C(F)(F)F)c2)cc1	3%	u
CCOC(=O)C1=C(CSc2nc(-c3ccccc3)ccc2C#N)OC(N)=C(C#N)C1c1ccc(OC)cc1 (configuration not stated)	-4%	16µM*
CCc1ccc(NCc2cc3cc4c(cc3n(CC(=O)Nc3ccc(Cl)cc3)c2=O)OCO4)cc1	-1%	16µM*
CCOc1ccc(-c2nc(Cn3c(=O)cc(-c4ccccc4)c4c(C)nn(C)c43)c(C)o2)cc1OC	-2%	-3%
Nc1nc(Nc2ccc(Cl)cc2)nc2ccccc12	28µM*	10µM*
Cc1cccc(C(=O)NC(=O)Nc2ccc(-n3nc(C(F)(F)F)cc3C(F)(F)F)cc2)c1	-2%	-11%
CCOC(=O)c1scc(-c2ccccc2)c1S(=O)(=O)Nc1cc(Cl)c(OC)cc1OC	-4%	u
Cc1ccc(-c2cc(C(=O)N3CCCc4ccccc43)c3ccccc3n2)cc1	-2%	32µM*
CCOc1ccc(/C=C/C(=O)Nc2ccc(C(N)=O)cc2)cc1OC	-5%	-3%
O=[N+]([O-])c1cc(-c2nc(-c3ccccc3)no2)ccc1NC1CCCCC1	-4%	-7%
COC(=O)c1ccc(C23CC4(C2)[C@H](CN(Cc2ccc(-c5ccccc5)cc2)[C@@H]4c2ccccc2)C3c2ccccc2)cc1 (some centres not stated)	2%	7.9µM*
CC(=O)Nc1ccc(S(=O)(=O)NCC2CCC(C(=O)NCCc3ccc(C)cc3)CC2)cc1 (configuration not stated)	10%	-8%
CC(=O)Nc1ccc(/C=C/c2nc(-c3ccccc3O)n(-c3ccccc3)n2)cc1	-13%	u
Cc1ccc(Cl)c(OCC(=O)Nc2ccc3c(c2)OCCO3)c1	-1%	-6%
Cc1ccc(S(=O)(=O)N2CCOCC2)cc1NC(=O)COC(=O)CNC(=O)c1ccc(C(C)(C)C)cc1	-2%	u
CC(=O)Nc1ccc2c(c1)nc(CCNC(=O)c1ccccc1)n2C	-4%	-13%
N#C/C(=C\c1cccs1)C(=O)NCc1ccccc1	-6%	-7%
Cc1ccc(-n2c(C)cc(-c3csc(N)n3)c2C)cc1	-1%	25µM*
C=C(C)[C@@H]1CCC2(C(=O)O)CC[C@]3(C)[C@H](CC[C@@H]4[C@@]5(C)CCC(=O)C(C)(C)[C@@H]5CC[C@]43C)[C@@H]12 (some centres not stated)	2%	5µM*
SMILES	Cruzain inh Det	Cruzain noTriton
Cn1c(CCNC(=O)c2ccc(F)cc2)nc2ccccc21	11µM*	2.5µM*
COc1ccc(CCC(=O)NCc2ccc3c(c2)CCN3C(=O)c2cccc(C)c2)cc1	-3%	21%
O=c1c2ccccc2nc(SCc2ccc([N+](=O)[O-])cc2)n1-c1ccccc1	0%	u
Cc1cccc(NC(=S)NC(=O)c2cc(-c3ccccc3)nc3ccccc23)c1	8%	20µM*
CCCCOc1ccc(/C=C/C(=O)Nc2ccc(C(N)=O)cc2)cc1	-3%	16µM*
Cc1cc(OCC(=O)N(Cc2ccc(N(C)C)cc2)Cc2ccco2)cc(C)c1Cl	-10%	u
CCCOc1ccc(/C=C/C(=O)Nc2ccc([N+](=O)[O-])cc2C)cc1OC	8%	6%
CCCCCCCCC[n+]1cccc2c3ccccc3ccc21	-9%	-2%
COc1ccc(CCNC(=O)CSC2=Nc3ccccc3C3=NC(CCC(=O)NCc4ccccc4)C(=O)N23)cc1OC (configuration not stated)	0%	3%
NC(=S)N/N=C\c1c2ccccc2cc2ccccc12	0.89µM*	1µM*
Cc1ccc(-c2nnn(CC(=O)N(c3ccc(F)cc3)C(C(=O)NC3CCCC3)c3ccco3)n2)o1 (configuration not stated)	2%	10µM*
COc1ccccc1C(=O)Nc1cc2cc(Br)ccc2oc1=O	-2%	16µM*
CCNc1nc(NOC)nc(OCC#N)n1	-1%	-3%
CCOc1ccc(NC(=O)CSc2ncc3c(n2)-c2ccc(Cl)cc2N(Cc2ccccc2)S3(=O)=O)cc1	2%	-14%
CCOC(=O)c1ccc(Nc2nc3ccc(C(=O)c4ccccc4)cc3n3c(C)nnc23)cc1	0%	-12%
Cc1cnc(CNc2cc(-c3ccoc3)ncn2)cn1	0%	23%
Cc1cc(OCC(=O)N(Cc2ccc(N(C)C)cc2)C2CCS(=O)(=O)C2)cc(C)c1Cl (configuration not stated)	-4%	u
O=C(Nc1cccc2cccnc12)c1cccc2ccccc12	2%	-7%
Cc1ccc2oc(-c3cc(NC(=O)Cc4ccccc4)ccc3Cl)nc2c1	-4%	-2%
Nc1nc(SC/C=C\c2ccccc2)c2[nH]cnc2n1	-1%	-8%
CCC(CC)C(=O)Nc1cc(-c2nc3cccnc3s2)ccc1C	-4%	-2%
COc1cc2c(cc1NC(=S)Nc1cccc(C(F)(F)F)c1)oc1ccccc12	-8%	16µM*
Cc1ccc(C(=O)/C=C\C(=O)c2ccc(C)cc2)cc1	-9%	-21%
COc1ccc(NC(=O)c2cc3c(=O)n(Cc4cccs4)ccc3nc2C)c(OC)c1	-6%	u
CN(C)c1nc(N(C)C)nc(N(C)C)n1	4%	-2%
SMILES	Cruzain inh Det	Cruzain noTriton
CCOC(=O)c1ccc(NC(=O)Nc2ccn(C)n2)cc1	4%	3%
CCCc1[nH]nc2c1C(c1cc(OC)cc(OC)c1)C(C#N)=C(N)O2 (configuration not stated)	-4%	-3%
CCCCOc1ccc(C(=O)NCC(=O)OC2CCOC2=O)cc1 (configuration not stated)	20µM*	u
COc1ccc(-c2nc(C)sc2CC(=O)O)cc1	4%	10%
Cc1cccc(C)c1NC(=O)Cn1c(=O)n(Cc2ccc3c(c2)OCO3)c(=O)c2oc3ccccc3c21	1%	16%
COC(=O)c1ccc(NC(=O)COc2ccc(C3C(C#N)=C(N)Oc4c3ccc3ccccc43)cc2OC)cc1 (configuration not stated)	2%	7.9µM*
Nc1nonc1-c1nc2ccccc2n1Cc1c(Cl)cccc1Cl	-4%	25µM*
CCC(C(=O)NCc1ccccc1OC)n1nc(C)n2c(cc3sccc32)c1=O (configuration not stated)	-2%	-10%
COc1cc(/C=N/NC(=O)COc2c(C)cc([N+](=O)[O-])cc2C)ccc1OC(=O)c1ccccc1Br	-5%	10µM*
Cc1nc(NC(=O)c2ccccc2)sc1-c1csc(NCCc2ccccc2)n1	-9%	u
O=C(Nc1ccc(N=Nc2ccccc2)cc1)c1ccccc1Cl	-5%	-1%
O=C1C2=C(Nc3ccccc3SC2c2ccc(Cl)c(Cl)c2)c2ccccc21 (configuration not stated)	-2%	10µM*
CC(=O)Cn1nnc2sc(-c3ccccc3)cc2c1=O	-8%	-4%
Cc1ccc(S(=O)(=O)N2CCCc3cc(NS(=O)(=O)c4cccc(Cl)c4)ccc32)cc1	-2%	25µM*
CCOc1cc(-c2ccc(OC(=O)c3ccc(OC)cc3)c(OC)c2)cc(=O)c2c(C)oc(C)c12	-8%	3%
